Laboratory results from PubChem BioAssay (Tox21).
Results filed as inconclusive are left out. Active and inactive are the calls of the source. Unless noted, the call rests on the fitted dose curve; in most records, active means well fitted curve in the direction sought with a large enough effect in the repeat runs; inconclusive means weak or mixed curves; inactive means no such curve, though single readings can be large; an effect the other way counts as inactive or inconclusive.

Experiments:
[1] = A CellTox Green Cytotoxicity Assay to monitor cytotoxicity in HepG2 cells - 8 hour (AID 1224890); settings: CellTox Green fluorescence; series mostly up to 76.8 µM; further: nearly all actives have a fitted effect of over 45% in size
Summary of the method: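 Real-time, homogeneous cytotoxicity readout: dead-cell DNA staining by CellTox Green in HepG2 monolayers, fluorescence measured at timed intervals up to 40 h of continuous compound exposure.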

[2] = qHTS assay to identify small molecule antagonists of the estrogen receptor alpha (ER-alpha) signaling pathway using the BG1 cell line in the presence of 0.1 nM 17-beta-estradiol - cell viability counter screen (AID 1259241); settings: VM7Luc4E2 (BG1) viability, CellTiter-Fluor protease, 22 h, 0.1 nM estradiol agonist added; series mostly up to 92.4 µM; further: nearly all actives have a fitted effect of over 40% in size
Summary of the method: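 VM7Luc4E2, 4,000 cells/well, phenol red-free medium + 10% charcoal-stripped FBS; 24 hr plating; cpd + 0.1 nM E2 final, 22 hr 37C/5% CO2; CellTiter-Fluor 30 min, fluorescence.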

[3] = qHTS assay to identify small molecule antagonists of the androgen receptor (AR) signaling pathway using the MDA cell line in the presence of 0.5 nM R1881 - cell viability counter screen (AID 1259242); settings: MDA-kb2 viability, CellTiter-Fluor protease fluorescence, 16 h; series mostly up to 92.4 µM; further: nearly all actives have a fitted effect of over 45% in size
Summary of the method: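 Cytotoxicity toward MDA-kb2 cells is measured by CellTiter-Fluor live-cell protease fluorescence after 16 hr compound exposure at 37C in the presence of 0.5 nM R1881 stimulator.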

[4] = biological target: Estrogen receptor (Homo sapiens) (UniProt P03372); assay: qHTS assay to identify small molecule antagonists of the estrogen receptor alpha (ER-alpha) signaling pathway using the BG1 cell line in the presence of 0.1 nM 17-beta-estradiol (AID 1259244); settings: VM7Luc4E2 (BG1) ERE-luciferase, antagonist mode, 0.1 nM E2, 22 h; series mostly up to 92.4 µM; further: nearly all actives have a fitted effect of over 50% in size
Summary of the method: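 After 5 days in hormone-depleted medium (charcoal-stripped serum, no phenol red), VM7Luc4E2 cells were seeded, incubated 24 h, then co-treated with compound and 0.1 nM (final) estradiol for 22 h before luminescence detection.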

[5] = qHTS assay to identify small molecule HDAC inhibitors (AID 1259364); settings: HCT-116 HDAC-Glo I/II luminescence, 2 h; series mostly up to 92.4 µM; further: top concentration of the series differs between compounds; nearly all actives have a fitted effect of over 45% in size
Summary of the method: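 Homogeneous cell-based luminescent assay of endogenous class I/II HDAC activity; HCT-116 cells, 2 h compound exposure, 30 min HDAC-Glo development at RT.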

[6] = qHTS assay to identify small molecule HDAC inhibitors - cell viability counter screen (AID 1259365); settings: HCT-116 viability, CellTiter-Glo ATP luminescence, 2 h; series mostly up to 92.4 µM; further: nearly all actives have a fitted effect of over 50% in size
Summary of the method: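 Luminescence from CellTiter-Glo, developed 30min at room temperature, reports viability of wild-type HCT-116 cells treated 2hr with compounds at 37 C and 5% CO2 after overnight plating.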

[7] = qHTS assay to identify small molecule agonists of the sonic hedgehog signaling (Shh) pathway - cell viability counter screen (AID 1259366); settings: NIH/3T3 Gli1-Luc viability, CellTiter-Fluor, 24 h; series mostly up to 92.4 µM; further: nearly all actives have a fitted effect of over 50% in size
Summary of the method: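 Cytotoxicity counter screen run in the same wells as the Shh reporter assay. NIH/3T3 cells carrying a Gli1 response element–driven luciferase were treated with DMSO-dissolved compounds for 24hr, and live-cell protease activity was measured with CellTiter-Fluor.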

[8] = qHTS assay to identify small molecule antagonists of the sonic hedgehog signaling (Shh) pathway - cell viability counter screen (AID 1259367); settings: NIH/3T3 Gli1-Luc viability, CellTiter-Fluor, 24 h; series mostly up to 92.4 µM; further: nearly all actives have a fitted effect of over 55% in size
Summary of the method: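 NIH/3T3-derived Gli1-Luc reporter cells, 2,000/well, plated 4 hr before compound addition, then stimulated with conditioned medium for 24 hr at 37C. Viability measured in the same wells by CellTiter-Fluor fluorescence, reagent added at 23 hr for 1 hr.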

[9] = qHTS assay to identify small molecule phospholipidosis (PLD) inducers (AID 1259344; active means well fitted curve in the direction sought with a large enough effect; an effect the other way counts as inactive or inconclusive); settings: HepG2 phospholipidosis, LipidTOX Red imaging, 24 h; series mostly up to 38.3 µM
Summary of the method: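 HepG2 cells, 900/well, treated with compound plus LipidTOX Red for 24 h at 37 C; amiodarone positive and DMSO negative controls. Fixed with paraformaldehyde/Hoechst, then high-content imaging scored LipidTOX pit count and integrated intensity per well and per cell.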
On the % scale 0 is the no-effect control and ±100 the full control effect.

Estrogen receptor (Homo sapiens), sequence (P03372 whole entry, looked up): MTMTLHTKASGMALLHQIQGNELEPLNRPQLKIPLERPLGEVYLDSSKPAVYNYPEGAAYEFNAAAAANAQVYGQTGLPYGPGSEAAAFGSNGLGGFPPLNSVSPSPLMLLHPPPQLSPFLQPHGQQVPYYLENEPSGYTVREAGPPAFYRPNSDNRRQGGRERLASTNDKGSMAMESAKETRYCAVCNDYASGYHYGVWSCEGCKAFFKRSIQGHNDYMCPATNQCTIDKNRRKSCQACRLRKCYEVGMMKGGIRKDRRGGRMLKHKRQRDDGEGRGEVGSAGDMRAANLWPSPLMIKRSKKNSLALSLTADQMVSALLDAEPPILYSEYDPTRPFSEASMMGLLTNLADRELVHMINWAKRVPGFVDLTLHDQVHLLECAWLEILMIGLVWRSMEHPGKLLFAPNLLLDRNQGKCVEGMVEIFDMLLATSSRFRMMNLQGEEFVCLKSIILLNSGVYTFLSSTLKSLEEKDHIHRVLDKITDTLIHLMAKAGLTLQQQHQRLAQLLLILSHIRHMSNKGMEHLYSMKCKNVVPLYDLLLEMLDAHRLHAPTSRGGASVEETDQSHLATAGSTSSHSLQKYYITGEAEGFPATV

CC(Cl)Cl
inactive: Potency [1] | Potency [2] | Potency [3] | Potency [4] | Potency [5] | Potency [6] | Potency [7]

O=C(NCc1cccnc1)Nc1ccc([N+](=O)[O-])cc1
inactive: Potency [1] | Potency [2] | Potency [3] | Potency [4] | Potency [5] | Potency [6] | Potency [7] | Potency [8]

CCCC(=O)Cl
inactive: Potency [1] | Potency [2] | Potency [3] | Potency [4] | Potency [5] | Potency [6] | Potency [7] | Potency [8]

O=NN1CCNCC1
inactive: Potency [1] | Potency [2] | Potency [3] | Potency [4] | Potency [5] | Potency [6] | Potency [7] | Potency [8]

CCCCCCC#N
inactive: Potency [1] | Potency [2] | Potency [3] | Potency [4] | Potency [5] | Potency [6] | Potency [7]

CC(=O)C(C)(C)C
inactive: Potency [1] | Potency [2] | Potency [3] | Potency [4] | Potency [5] | Potency [6] | Potency [7] | Potency [8]

CN1[C@@H]2CC[C@H]1CC(OC(=O)c1cc(Cl)cc(Cl)c1)C2 (stereo partly specified)
inactive: Potency [1] | Potency [2] | Potency [3] | Potency [4] | Potency [5] | Potency [6]

CCCN(CCCl)c1c([N+](=O)[O-])cc(C(F)(F)F)cc1[N+](=O)[O-]
inactive: Potency [1] | Potency [2] | Potency [3] | Potency [4] | Potency [5] | Potency [6] | Potency [7] | Potency [8]

CNP(=O)(OC)Oc1ccc(C(C)(C)C)cc1Cl (stereo unspecified)
inactive: Potency [1] | Potency [2] | Potency [3] | Potency [4] | Potency [5] | Potency [6] | Potency [7]

Cc1c(F)c(F)c(COC(=O)C2C(/C=C(\Cl)C(F)(F)F)C2(C)C)c(F)c1F (stereo unspecified)
inactive: Potency [1] | Potency [2] | Potency [3] | Potency [4] | Potency [5] | Potency [6] | Potency [8]

CN(N=O)c1ccc([N+](=O)[O-])cc1
inactive: Potency [1] | Potency [2] | Potency [3] | Potency [4] | Potency [5] | Potency [6] | Potency [8]

CO[C@@H]1[C@H](OC(=O)NC(=O)CCl)CC[C@]2(CO2)[C@H]1[C@@]1(C)O[C@@H]1CC=C(C)C
inactive: cytotoxicity increase [1] -1.9% [at 15.8 µM] | activity change, negative = cytotoxicity [2] -6.95% [at 19 µM] | viability change, negative = cytotoxic [3] -0.0338% [at 19 µM] | activity change, negative = inhibition [4] -0.212% [at 19 µM] | activity change, negative = cytotoxicity [6] 12.9% [at 19 µM] | viability change, negative = cytotoxic [7] -8.47% [at 19 µM]

CCOc1nc(F)cc2nc(S(=O)(=O)Nc3c(Cl)cccc3Cl)nn12
inactive: Potency [1] | Potency [2] | Potency [3] | Potency [4] | Potency [5] | Potency [6]

CCOP(=S)(OCC)SCSCC
inactive: Potency [1] | Potency [2] | Potency [3] | Potency [4] | Potency [6] | Potency [7] | Potency [8]

O=C(CBr)Nc1ccc(Cl)cc1C(=O)c1ccccc1F
inactive: Potency [1] | Potency [2] | Potency [3] | Potency [4] | Potency [6] | Potency [7]

C=CCN1CC[C@]23c4c5ccc(O)c4O[C@H]2C(=O)CC[C@@]3(O)[C@H]1C5
inactive: Potency [1] | Potency [2] | Potency [3] | outcome [9] | Potency [5] | Potency [6] | Potency [7] | Potency [8]

CC(O)(CS(=O)(=O)c1ccc(F)cc1)C(=O)Nc1ccc(C#N)c(C(F)(F)F)c1 (stereo unspecified)
inactive: Potency [1] | Potency [2] | Potency [3] | outcome [9] | Potency [5] | Potency [6] | Potency [8]

[CH3][Sn]([CH3])([Cl])[Cl]
inactive: Potency [1] | Potency [2] | Potency [3] | Potency [5] | Potency [6]

CC/C(=N\OC/C=C/Cl)C1=C(O)CC(C2CCOCC2)CC1=O (stereo unspecified)
inactive: Potency [1] | Potency [2] | Potency [3] | Potency [5] | Potency [6] | Potency [7] | Potency [8]

CCCC(Cn1cncn1)c1ccc(Cl)cc1Cl (stereo unspecified)
inactive: Potency [1] | Potency [2] | Potency [3] | Potency [5] | Potency [6] | Potency [7] | Potency [8]

Clc1cc(Cl)c(Cl)c(Cl)c1
inactive: Potency [1] | Potency [2] | Potency [3] | Potency [4] | Potency [6] | Potency [7] | Potency [8]

CCn1cc[n+](C)c1
inactive: Potency [1] | Potency [2] | Potency [3] | Potency [5] | Potency [6] | Potency [7] | Potency [8]

C/C=C/C=O
inactive: Potency [1] | Potency [2] | Potency [3] | Potency [5] | Potency [6] | Potency [7] | Potency [8]

Clc1ccc(C(OCCN2CCCCC2)c2ccccc2)cc1 (stereo unspecified)
inactive: Potency [1] | Potency [2] | Potency [3] | outcome [9] | Potency [5] | Potency [6] | Potency [7] | Potency [8]

CCCCc1c(C)nc(NCC)nc1OS(=O)(=O)N(C)C
inactive: Potency [1] | Potency [2] | Potency [3] | Potency [5] | Potency [6]

CCOP(O)OCC
inactive: Potency [1] | Potency [2] | Potency [3] | Potency [5] | Potency [6] | Potency [7]

CC(C)N(C(=O)COc1nnc(C(F)(F)F)s1)c1ccc(F)cc1
inactive: Potency [1] | Potency [2] | Potency [3] | Potency [5] | Potency [6] | Potency [7]

O=C1CN=C(c2ccccc2)c2cc(Cl)ccc2N1CC1CC1
inactive: Potency [1] | Potency [2] | Potency [3] | outcome [9] | Potency [5] | Potency [6] | Potency [7] | Potency [8]

CC1(C)[C@H](C=C(Cl)Cl)[C@@H]1C(=O)O[C@@H](C#N)c1cccc(Oc2ccccc2)c1
inactive: Potency [1] | Potency [2] | Potency [3] | Potency [4] | Potency [6] | Potency [7] | Potency [8]

CC(=O)[C@H]1CC[C@H]2[C@@H]3CC[C@H]4C[C@](C)(O)CC[C@]4(C)[C@H]3CC[C@]12C
inactive: Potency [1] | Potency [2] | Potency [3] | outcome [9] | Potency [5] | Potency [6] | Potency [7]

CCOP(=O)(OCC)O/C(=C/Cl)c1ccc(Cl)cc1Cl
inactive: Potency [1] | Potency [2] | Potency [3] | outcome [9] | Potency [5] | Potency [6] | Potency [7] | Potency [8]
